Source: ChEMBL document CHEMBL4513216, “Probing the Open Global Health Chemical Diversity Library for Multistage-Active Starting Points for Next-Generation Antimalarials” (ACS Infect Dis, 2020)
Screen size: about 68,000 compounds; about 2,700 (4%) showed an effect of 50% or more. This is one part of a sample in which strong results are shown more often than they occur.

Each compound was assayed on Plasmodium berghei (assay: Screen against P. berghei liver stage (PbLuc), transformed with Luciferase, at 2uM). Settings: tested at 2 uM.
Type: functional, HepG2

| Structure (SMILES) | INHIBITION |
| --- | --- |
| CC(C)N1CC[C@H]2[C@H](C[C@@H](Cn3cccn3)N2c2nccs2)C1 | 34.42% |
| O=C(Nc1cccnc1)[C@H]1CN(C2CCCC2)C[C@H]2OCC[C@@H]12 | -42.87% |
| CC(=O)N1CCC(Oc2ccc(Cl)cn2)CC1 | 64.16% |
| OCc1ccc(-c2c(-c3ccccc3)ncn2CCN2CCOCC2)o1 | -23.34% |
| Cc1ccc(Cl)cc1N1CCC(CNC(=O)Cn2cccn2)C1 (stereo not drawn) | -48.41% |
| c1ccc(C(OCCNC2CCc3ncnn3C2)c2ccccc2)cc1 (stereo not drawn) | 64.71% |
| CC(C)c1nccc(C2CC(=O)Nc3n[nH]c(C4CCC4)c32)n1 (stereo not drawn) | 53.33% |
| Fc1cc(CNCc2ccc3c(c2)CCO3)ccc1N1CCOCC1 | -10.05% |
| COC(=O)c1cccc(C(=O)N2CCN(c3cc(Cl)ccc3C)CC2)n1 | 18.76% |
| N#Cc1cccc(CS(=O)(=O)NC(Cc2ccccc2)C(N)=O)c1 (stereo not drawn) | 18.29% |
| CN(Cc1nc2c(cnn2C)c(=O)[nH]1)Cc1ccco1 | 27.5% |
| COc1ccc2c(ccn2CCC(=O)/N=c2\[nH]nc(C3CCCO3)s2)c1 (stereo not drawn) | 1.57% |
| CC1c2ccsc2CCN1Cc1cc2c(cc1O)OCO2 (stereo not drawn) | 12.7% |
| Cc1ccc(C(=O)N2CCO[C@H]3[C@H](OCc4ccccn4)CC[C@@H]32)o1 | 30.96% |
| CC(Cn1cncn1)NC(=O)NCC(C)(C)c1ccc(F)cc1 (stereo not drawn) | 38.1% |
| COC1CC2(CCN(Cc3ccc4c(c3)OCO4)CC2)C1 | 69.22% |
| O=C(Cn1cc(I)cn1)N1CCCC1 | 34.34% |
| CCc1cn[nH]c1C1CCCN(C(=O)c2ncoc2C(C)C)C1 (stereo not drawn) | 27.85% |
| CC(C)C(CNC(=O)CCn1cncn1)N1CCc2ccccc2C1 (stereo not drawn) | 16.98% |
| CCS(=O)(=O)c1ccc2oc([C@H]3CCN(Cc4ccccc4)C3)nc2c1 | 55.66% |
| COc1c(C2CCCN2C(=O)c2cc(C3CC3)on2)c(C)nn1C (stereo not drawn) | -47.94% |
| Cc1cc2n(n1)CC(CNCc1cc(C)on1)CN2 (stereo not drawn) | 57% |
| CC(C)c1nn(CC(=O)N2CCCC2)c(=O)c2c1cnn2C(C)(C)C | -10.09% |

| Structure (SMILES) | INHIBITION |
| --- | --- |
| Cn1cnnc1C1CCCN(C(=O)c2cc(Cl)c3c(c2)OCO3)C1 (stereo not drawn) | 3.9% |
| CCCn1cc(CNCC(c2ccc(C)s2)N2CCOCC2)cn1 (stereo not drawn) | 10.46% |
| c1c[nH]c(-c2cn(CCSc3cnn[nH]3)nn2)n1 | 11.19% |
| Fc1cnc(N2CCC3(CC2)CC(OCc2cccnc2)CO3)nc1 (stereo not drawn) | 11.18% |
| COc1cccc(C2CC(=O)Nc3c2c(=O)n(C)c2ncnn32)c1 (stereo not drawn) | 15.49% |
| Cn1cc(CNC2CCc3ncnn3C2)c(-c2cccnc2)n1 (stereo not drawn) | 13.53% |
| CN1C(=O)CCCC12CCCN(C(=O)c1cc(F)cc(F)c1)C2 (stereo not drawn) | 12.83% |
| Cc1oc(CN(C)C(=O)c2ccc(C(F)(F)F)cc2)cc1C(=O)O | 40.4% |
| Cc1ccc(S(=O)(=O)Cc2noc([C@@H]3C[C@@H](O)CN3C)n2)cc1 | 32.59% |
| Cc1nc(CN(Cc2ccccc2F)C2CCC2)no1 | -3.11% |
| CC(C)(C)c1nc(CN2CCN(C(=O)c3cnccn3)CC2)cs1 | 8.5% |
| CNC(=O)Cc1ccc(NC(=O)NCc2ncc(C)s2)cc1 | 38.67% |
| O=C(Nc1ccc(N2CCOCC2)nc1)N1CCc2sccc2C1 | 57.59% |
| Cc1cc(Cc2ccccc2C)cc(C2CCCNC2)n1 (stereo not drawn) | 54.02% |
| O=C(CCc1nc(C2CC2)no1)c1ccccc1 | 53.65% |
| CCN(CC)C(=O)CCc1nc(-c2cnn3c(C)cc(C)nc23)no1 | -23.48% |
| O=C1NCCN1C1CCCN(Cc2nnc(-c3ccc(F)cc3)o2)C1 (stereo not drawn) | -43.47% |
| COc1cc(N2C[C@H]3CC[C@@H](C2)N(CC2CCC2)C3=O)ncn1 | 8.26% |
| CN(Cc1cnccn1)CC1CCOc2ccccc2C1 (stereo not drawn) | 20.76% |
| Cc1nc(CN2CCCN(CC(=O)N(C)CCC#N)CC2)no1 | -14.14% |
| COc1cc(N2C[C@@H]3COC[C@]3(COc3ccc(C#N)cn3)C2)ncn1 | -15.95% |
| CCNC(=O)N(C)Cc1ccc(SC)c(OC)c1 | -53.99% |
| CCc1cc(CN2C[C@@H]3CC[C@H]2CN(C2Cc4ccccc4C2)C3)on1 | 36.79% |

| Structure (SMILES) | INHIBITION |
| --- | --- |
| O=C(Cc1ccc2c(c1)OCO2)N1CCCN(c2nccs2)CC1 | 79.21% |
| O=C1NC2(CCN(C(=O)N3CCOCC3)CC2)CC1c1cccnc1 (stereo not drawn) | 78.29% |
| Cc1cccc(CN2CC[C@@H]3[C@@H]2CCN3C(=O)c2ccno2)n1 | 51.94% |
| COc1ccc2c(C)c(C(=O)NC3CCOCC3)oc2c1 | -8.3% |
| CCn1ccnc1CN1CCN(C(C)C)CC1C (stereo not drawn) | -49.57% |
| CC(C)n1cc(CN2CCCN(C(=O)C(C)n3cccn3)CC2)cn1 (stereo not drawn) | -86.2% |
| Cc1ccc(C(=O)N2CCC3(CCCCC3)C2)c(=O)[nH]1 | -8.54% |
| c1cnc(N2CCCC(c3cc4cccnc4[nH]3)C2)nc1 (stereo not drawn) | 14.47% |
| Cc1noc(C2CCN(C(=O)CCc3ccccn3)CC2)n1 | 9.36% |
| Cc1ccc(CN2CCCC23Cc2ccccc2CNC3=O)cc1 (stereo not drawn) | -14.74% |
| O=C(C1CCCCC1)N1C[C@@H]2CCNC[C@@H]21 | 63.89% |
| CNS(=O)(=O)c1ccc(CNC(=O)C2CN(C)CCO2)cc1 (stereo not drawn) | 33.49% |
| O=C(c1ccccn1)N(CCO)Cc1cc(Br)ccc1F | -46.83% |
| COC1CCN(C(=O)Cn2ncc(N3CCCCC3)cc2=O)C1 (stereo not drawn) | 11.69% |
| O=C(NCC(F)(F)F)C1CCCN(Cc2ccno2)C1 (stereo not drawn) | 20.32% |
| O=C(Cc1ccsc1)N1CCN(CCOc2ccccc2)CC1 | 6.17% |
| O=S1(=O)C[C@@H]2[C@H](C1)N(Cc1ccc3ccccc3c1)CCN2CC1CC1 | 20.91% |
| Cc1cccc(CN2C[C@@H]3COC[C@]3(COCC(=O)N(C)C)C2)n1 | 27.52% |
| Cc1ccc(C)c(OC(C)C(=O)NCc2cccnc2)c1 (stereo not drawn) | 50.98% |
| CN(C)C(=O)COC[C@H]1CC[C@@H]2[C@@H](CCN2Cc2ccccn2)O1 | 53.98% |
| c1ccc2sc(CN3CCOC(Cn4cncn4)C3)nc2c1 (stereo not drawn) | 5.72% |
| CCCn1nc2c(cc1=O)CN(Cc1c(C)noc1C)CC2 | 44.37% |
